D1 ag: Allosteric Agonists of the Human D1 Dopamine Receptor: qHTS; activation, % at 2 µM; 1% of 360,000 active; HEK293 T-REx D1 cells, calcium flux, agonist mode; D(1A) dopamine receptor (Homo sapiens), P21728; further: 0% is about no effect
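Agonism was scored from calcium flux recorded over 180 s (1 read/s) after pintool compound addition, following a 10-cycle baseline. Cells were inducible force-coupled HEK293 TREx D1, plated overnight at 30 C and loaded with no-wash calcium dye.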
TRHR PAM: qHTS for Small Molecule Agonists and Allosteric Enhancers of Human TRH Receptor: Primary Screen for Enhancers. Thyrotropin-releasing hormone receptor (Homo sapiens), P34981. TRHR cells, fluo-8 calcium fluorescence, EC20 TRH enhancement. 0.66% of 360,000 active. enhancement, % at 2 µM. AID 493056, 2011; in the data active means enhancement above about 30%; further: 0% is about no effect
Target sequence (P34981 whole entry, looked up): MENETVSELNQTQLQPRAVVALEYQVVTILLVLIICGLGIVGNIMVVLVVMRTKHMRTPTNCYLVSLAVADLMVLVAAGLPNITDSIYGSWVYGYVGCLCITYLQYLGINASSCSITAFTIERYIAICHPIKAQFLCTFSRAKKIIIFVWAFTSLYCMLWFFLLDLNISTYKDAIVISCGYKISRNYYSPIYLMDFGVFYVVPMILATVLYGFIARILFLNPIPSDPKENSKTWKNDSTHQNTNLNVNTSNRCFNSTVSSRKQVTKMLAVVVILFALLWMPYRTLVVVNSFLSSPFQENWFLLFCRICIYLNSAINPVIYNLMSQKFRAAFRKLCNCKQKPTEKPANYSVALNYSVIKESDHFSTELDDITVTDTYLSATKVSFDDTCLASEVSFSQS
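TRHR-expressing cells loaded with fluo-8 calcium dye were read kinetically (ex 480/em 530) during compound addition, then stimulated with an EC20 of TRH (10 nM final). Enhancement of the Gq-mediated intracellular calcium response was scored.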
D1 antag: Antagonist of Human D 1 Dopamine Receptor: qHTS | 3.2% of 360,000 active | activity change, negative = inhibition, % at 10 µM | D(1A) dopamine receptor (Homo sapiens), P21728 | HEK293 TREx D1 cells, calcium flux, dopamine EC80; active compounds read low; in the data active means activity change below about -30%; further: on the % scale 0 is the no-effect control and ±100 the full control effect
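Tetracycline-induced HEK293 Trex D1 cells, force-coupled to calcium, dye-loaded; compounds added and read 180 s, then EC80 dopamine added and calcium flux tracked kinetically another 180 s.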
D1 PAM: Potentiators of Human D1 Dopamine Receptor: qHTS; potentiation, % at 10 µM; D(1A) dopamine receptor (Homo sapiens), P21728; 0.036% of 360,000 active; HEK293 TREx D1 cells, calcium flux, dopamine EC20 potentiation; in the data active means potentiation above about 30%; further: 0% is about no effect
TRHR ag: qHTS for Small Molecule Agonists and Allosteric Enhancers of Human TRH Receptor: Primary Screen for Agonists. 0.18% of 360,000 active. activation, % at 2 µM. TRHR cells, calcium flux fluo-8, FDSS agonist mode. Thyrotropin-releasing hormone receptor (Homo sapiens), P34981; further: 0% is about no effect
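TRHR-expressing cells, plated overnight in medium with 10% serum, were loaded with fluo-8 calcium dye at room temperature. After a 10 s baseline, library compound was pin-added and calcium release was recorded kinetically (ex 480/em 530) as agonist response.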
The depositor's hits bear a star; x = no result shown. The list is not random: actives were taken first. Their share in the collection is about 4.6%. Unless noted, no stated cut-off is given here; in the data, active means activation above about 30%; inactive means the rest.

SMILES	D1 ag	TRHR PAM	D1 antag	D1 PAM	TRHR ag
CCC(CC)n1[nH]c(=O)c2c(C)cc(C)nc21	1.2	4.3	-9.8	-8.4	-0.7
COc1ccccc1NC(=O)c1cc2c(n(-c3ccc(C)cc3)c1=O)CC(C)(C)CC2=O	-1.8	-7.3	-30.9*	-1.2	1.9
COc1ccc(/C=C/C(=O)NC(=S)NCC2CCCO2)cc1 (stereo unspecified)	5.4	-5.7	-47.6*	-17.6	0.9
O=C(COC(=O)c1cccc(S(=O)(=O)N2CCN(c3ccccc3)CC2)c1)NCc1ccco1	5.7	34.6*	-14.8	-5.0	-0.5
Oc1cccc(/C=N\Nc2nncc(-c3ccccc3)n2)c1	2.0	3.3	-37.0*	2.3	-0.6
Cc1ccc(SC(C)c2nc(-c3ccccc3)no2)cc1 (stereo unspecified)	3.0	-1.7	2.6	-0.1	0.4
Cc1cccc(C)c1NC(=O)CNC(=O)c1ccncc1	1.1	5.6	10.4	-3.2	1.1
COC(=O)CN1C(=S)N(c2ccc(Cl)cc2)C(=O)C1CC(=O)Nc1ccccc1 (stereo unspecified)	3.2	22.5	-31.9*	-3.5	-0.3
Oc1ccc(Br)cc1-c1ccn[nH]1	1.9	6.8	-12.3	-7.8	0.3
O=C(O)CNC(=O)c1ccccc1	3.1	-2.6	-34.1*	1.6	0.0
O=C(COc1ccccc1)NNC(=S)NC(=O)c1ccccc1	1.7	0.7	-4.2	-4.3	-0.1
COc1ccc(/C=C/CN2CCN(CCc3ccccc3)C(CCO)C2)cc1 (stereo unspecified)	5.7	38.6*	-0.4	-4.5	0.3
Cc1ccc(N(C)C(CNS(=O)(=O)c2ccccc2)c2ccccc2)cc1 (stereo unspecified)	3.2	1.8	-47.6*	-1.3	0.1
COc1cc(C2/C(=C(/O)c3ccccc3)C(=O)C(=O)N2c2ccccn2)ccc1O (stereo unspecified)	1.6	4.3	-7.1	5.8	0.3
Cc1cccc(CNC(=O)C2CCN(c3nc4ccc(Cl)cc4[nH]3)CC2)c1	42.3*	-2.3	11.3	-0.7	-0.8
CCCN(CCC)CC(O)Cn1cc(/C=C/C(=O)c2ccc(OC)cc2)c2ccccc21 (stereo unspecified)	128.5*	-0.4	-41.1*	6.8	-1.7
CCOc1ccc(CCNC(=O)CCS(=O)(=O)c2ccc(Br)cc2)cc1OCC	0.6	-4.0	-4.7	0.3	-0.3
COc1ccc(C2C=C(c3cccs3)Nc3nc(CCCO)nn32)cc1 (stereo unspecified)	63.9*	0.2	7.7	7.2	98.7*
O=S(=O)(NCc1ccccn1)c1cc(OCC(F)(F)F)ccc1OCC(F)(F)F	1.0	2.1	-9.3	-2.2	0.0
Cc1ccc(CNC(=O)COC(=O)c2cc3c(s2)CCC(C)C3)cc1 (stereo unspecified)	7.9	9.6	-3.8	-0.7	0.2
O=C(Nc1ccc2oc(-c3ccccc3F)nc2c1)c1ccccc1Cl	4.3	6.3	-48.5*	-2.5	-0.4
CCC(=O)c1cc(-c2nc3ccccc3n2C)n(C)c1	0.0	4.0	-11.8	-1.6	-0.3
Fc1ccc(CNc2ncnc3onc(-c4ccc(F)cc4)c23)cc1	2.0	4.3	-4.8	-0.5	-0.7
CC(Cc1cccnc1)NC(=O)c1cc(COc2ccc(F)cc2F)on1 (stereo unspecified)	15.3	-3.6	-2.7	-3.1	-2.8
COc1ccc(CN2C(=O)N(c3ccc(OC)cc3)C(=O)C2CC(=O)Nc2ccccc2)cc1 (stereo unspecified)	1.8	4.8	-2.5	-1.4	0.4
SMILES	D1 ag	TRHR PAM	D1 antag	D1 PAM	TRHR ag
CC(C)NC(=NCc1ccc(Cl)cc1Cl)Nc1ccccc1	45.6*	-1.8	-12.1	-4.7	14.6
CN1C[C@@H]2C(c3ccccc3)C3(c4cccnc4)CC2(C3)[C@H]1c1ccccc1 (stereo partly specified)	2.1	4.5	-38.6*	-0.6	0.4
Nc1[nH]n2c(=O)cc(-c3ccccc3)nc2c1N=Nc1ccccc1	2.1	-4.3	-37.9*	-14.9	1.2
Cc1ccc(N/C(N)=N/c2nc(CSc3nnc(N)s3)cc(=O)[nH]2)cc1	4.6	3.3	-34.0*	-3.5	-0.1
Nc1ncc(Br)cc1S(=O)(=O)Nc1cc(C(F)(F)F)cc(C(F)(F)F)c1	19.2	-6.6	-34.0*	-6.1	3.6
CCOC(=O)c1cc(C(=O)n2cc(Cl)cn2)nn1C	4.9	-0.9	-15.9	-8.8	0.1
Cc1cccc(Cc2cnc(NC(=O)c3ccc4c(c3)CC(c3ccccc3)OC4=O)s2)c1 (stereo unspecified)	0.7	8.3	-0.3	-0.4	0.1
S=C(NCC1CCCO1)NC1CCCCC1 (stereo unspecified)	6.0	4.4	4.9	0.1	-1.0
CC(=O)Nc1ccc(S(=O)(=O)N(C)Cc2ccccc2)cc1	9.9	0.5	3.0	-12.6	0.3
O=C(Cn1ccc([N+](=O)[O-])n1)c1ccccc1	5.1	-1.5	2.0	-2.0	0.3
Cc1ccccc1NC(=S)NCC1CCN(C(C)c2ccccc2)C1 (stereo unspecified)	0.4	1.0	-36.4*	-3.9	-0.9
COc1cc(Cl)c(NC(=O)CCS(=O)(=O)c2ccc3c(c2)NC(=O)CO3)c(OC)c1	-1.5	30.8*	14.1	-3.0	0.0
Cc1ccc2c(c1)N(C(=O)C1CCN(S(=O)(=O)c3c(C)noc3/C=C/c3ccccc3F)CC1)CCO2	10.1	-5.9	-38.6*	-0.1	0.6
O=C(Nc1ccc2nc3n(c(=O)c2c1)CCCCC3)c1c(F)ccc([N+](=O)[O-])c1F	5.3	6.0	-41.9*	-1.3	3.5
O=C(NCc1ccccc1CN1CCCC1)c1cccc(S(=O)(=O)N2CCCC2)c1	3.3	7.0	-12.7	-1.5	0.4
COc1ccccc1NC(=O)c1ccc(NC(=O)COC(=O)C(C)C)cc1	2.3	33.5*	2.6	-4.9	-0.5
S=C(NCCc1ccccc1)N/N=C/c1ccccc1Cl	4.5	15.5	-32.8*	5.0	0.1
O=C(O)CCCN1C(=O)C(=O)/C(=C(/O)c2ccccc2)C1/C=C/c1ccccc1 (stereo unspecified)	2.6	19.8	-30.8*	-4.0	-0.2
COc1ccc(N2CCN(CC(=O)Nc3ncc(C)s3)CC2)cc1	0.2	3.2	6.4	2.3	-0.3
C/C(=N\NC(=S)NCc1ccccc1)c1cccs1	-2.6	0.5	-1.5	-1.1	-0.1
CCCNC(=S)Nc1ccc(S(N)(=O)=O)cc1	0.4	11.1	3.8	7.7	-0.5
Cc1cc(/C=N/n2cnnc2)c(C)n1-c1ccc(Cl)cc1Cl	15.1	-5.9	-34.9*	-5.3	1.0
CC(C)CC(=O)NNC(=S)NCc1ccco1	1.9	-3.2	x	-6.2	-0.1
